# Hits are enriched below; roughly 9.3% of the tested compounds scored in any of these assays.
# ELG1 repair inh: qHTS screen for small molecules that inhibit ELG1-dependent DNA repair in human embryonic kidney (HEK293T) cells expressing luciferase-tagged ELG1 | actives 2.3% (n = 330,000) | AID 504467, 2011 | HEK293T ELG1-luciferase reporter, luminescence, 16 h; DNA damage induced by 5-fluorouridine | Potency, µM (titrated, usually from 46.1 µM), for inactives: at the top dose activity change, negative = inhibition, actives largely listed as inhibitors; further: on the % scale 0 is the no-effect control and ±100 the full control effect; nearly all actives have a fitted effect of over 55% in size
#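 Cells (2,000 per well) received 5-fluorouridine plus test compound or DMSO and were incubated 16 hr at 37 °C, 5% CO2. Luciferase activity was read by luminescence 30 min after ONE-Glo addition; signal suppression marked inhibition of damage-induced ELG1 function.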
# FLuc modulator: qHTS profiling assay for firefly luciferase inhibitor/activator using purifed enzyme and Km concentrations of substrates (counterscreen for miR-21 project). Potency, µM (top dose mostly 57.5 µM), inactives show top-dose activity change, negative = inhibition, hits mostly inhibitors. AID 588342, 2011. purified FLuc, Km substrates, luminescence inhibition. actives 6.9% (n = 360,000). Luciferin 4-monooxygenase (Photinus pyralis), P08659;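 further: plate controls were vehicle for no effect and reference inhibitor for full effect; nearly all actives have a fitted effect of over 55% in size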
# Target sequence (P08659 whole entry, looked up): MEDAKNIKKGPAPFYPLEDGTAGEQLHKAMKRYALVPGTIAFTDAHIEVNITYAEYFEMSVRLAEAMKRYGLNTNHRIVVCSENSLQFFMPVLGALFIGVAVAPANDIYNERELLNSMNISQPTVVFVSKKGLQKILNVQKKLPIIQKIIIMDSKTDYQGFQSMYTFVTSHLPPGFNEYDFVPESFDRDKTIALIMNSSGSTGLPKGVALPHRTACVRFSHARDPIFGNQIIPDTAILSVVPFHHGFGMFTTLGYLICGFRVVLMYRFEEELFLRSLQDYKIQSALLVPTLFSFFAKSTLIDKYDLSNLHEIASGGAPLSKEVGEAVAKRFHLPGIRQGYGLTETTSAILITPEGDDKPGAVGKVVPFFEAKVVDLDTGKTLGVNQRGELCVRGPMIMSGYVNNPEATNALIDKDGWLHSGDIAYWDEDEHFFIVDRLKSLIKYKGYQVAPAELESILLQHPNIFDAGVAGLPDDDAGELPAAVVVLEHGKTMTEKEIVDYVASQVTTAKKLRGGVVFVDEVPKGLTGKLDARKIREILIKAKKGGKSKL
#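 Purified P. pyralis luciferase (10nM final) with 10uM D-luciferin and 10uM ATP (Km levels) in 50mM Tris acetate pH 7.5, 10mM Mg acetate, 0.01% Tween-20, 0.05% BSA; qHTS 6-point titration, ~60 µM downward; luminescence read.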
# Rab9 promoter act: qHTS Assay for Rab9 Promoter Activators; actives 2.8% (n = 320,000); Huh7 Rab9 promoter-luciferase reporter, luminescence, 24 h; Potency, µM (doses to about 9.22 µM), without a hit: top-dose activation, negative = inhibition, actives largely listed as activators; further: % of control where 0% means no effect; nearly all actives have a fitted effect of over 60% in size
#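 Cells were plated at 1500 per well in reduced-serum medium with 10% FBS and left 2 h. Compound in DMSO was then added for 24 h at 37 °C. Reporter signal was read by luminescence after 10 min with luciferase detection reagent.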
# NPC1 prom act: qHTS Assay for NPC1 Promoter Activators. actives 2.4% (n = 320,000). AID 485313, 2010. Potency, µM (doses to about 9.22 µM), without a hit: top-dose activation, most hits filed as activators. Huh7 NPC1 promoter luciferase reporter, 24 h; further: % of control where 0% means no effect; nearly all actives have a fitted effect of over 60% in size
#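 Stable NPC1-promoter luciferase Huh7 line; cpd (DMSO) 24 h, 37 °C, 5% CO2; Amplite luciferase reagent 10 min RT; luminescence readout. qHTS format.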
# SMN2 splice up: qHTS Assay for Enhancers of SMN2 Splice Variant Expression; HEK293 SMN2-luciferase splicing reporter, luminescence, 30-36 h; AID 1458, 2008; Potency, µM (top dose mostly 46.1 µM), without a hit: at the top dose activity change, positive = activation, actives largely listed as activators; actives 2.8% (n = 210,000); further: % of control where 0% means no effect; nearly all actives have a fitted effect of over 55% in size
#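 qHTS luciferase splicing reporter: luminescence rises when SMN2 exon 7 is included in transfected HEK293 cells. Compound exposure lasted 30-36 h at 37C, with 4.5 mM final sodium butyrate as control, followed by a ONE-Glo read.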
# ELG1 genotoxic: qHTS screen for small molecules that induce genotoxicity in human embryonic kidney (HEK293T) cells expressing luciferase-tagged ELG1; Potency, µM (doses to about 46 µM), for inactives: at the top dose activity change, positive = activation, hits mostly activators; HEK293T ELG1-luciferase reporter, luminescence, 16 h; AID 504466, 2011; actives 1.3% (n = 330,000); further: % of control where 0% means no effect; nearly all actives have a fitted effect of over 60% in size
#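 Cells (2,000/well) expressing the ELG1-luciferase fusion are dosed by pin tool and kept 16 hr at 37 °C, 5% CO2. Signal comes from ONE-Glo luciferase reagent after 30 min at room temperature.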
# Starred values were filed as active, the others as inactive; u = inconclusive; x = not tested or not shown; [ ] = dose if it differs, or a comment. The call rests on the fitted dose curve; in most records, active means well fitted curve in the direction sought with a large enough effect; inconclusive means small, poorly fitted or top-dose-only effect, or another doubt; inactive means no such curve, though single readings can be large; an effect the other way counts as inactive or inconclusive. Potency means the concentration at half of the fitted maximal effect.
SMILES,ELG1 repair inh,FLuc modulator,Rab9 promoter act,NPC1 prom act,SMN2 splice up,ELG1 genotoxic
O=C1/C(=C/c2ccc(F)cc2)CCC1C1CCCC1 (stereo unspecified),u,0.67µM*,26%,u,10%,u
C=CCn1c(C)cc(C(=O)CSc2ccc(NC(C)=O)cc2)c1C,u,17µM*,0.32µM*,0.5µM*,-51%,u
CCN(CC(=O)Nc1c(F)cccc1F)C(=O)CCc1c[nH]c2ccccc12,-8%,-1%,2%,-3%,4%,-4%
Cc1ccc(S(=O)(=O)N2CCOCC2)cc1C(=O)OCC(=O)NC1CCCC1,-1%,x,x,x,x,0%
COc1ccc(C(=O)Nc2ccccc2C(=O)Nc2cc(C)ccn2)cc1,u,1.3µM*,3.5µM*,1.8µM*,x,17%
O=C(Nc1ccc(N2CCOCC2)cc1)Nc1cnsn1,u,17µM*,u,u,13µM*,15%
CN(C)c1ccc(/C=N/N2CCN(c3ccccn3)CC2)cc1,u,4.8µM*,u,u,x,u
CCOc1ccc(CN(C)CC(=O)Nc2cccc3ccccc23)cc1OC,u,0%,11%,-2%,-2%,-9%
COc1cc(OC)cc(C(=O)NNC(=O)CCC2CCCC2)c1,0%,x,x,x,x,-3%
O=C(N/N=C/c1c[nH]c2ccc(Br)cc12)c1ccncc1,2%,3%,-1%,4%,7%,0%
COc1cc(NC(=O)Nc2cccc(Cl)c2)c(OC)cc1NC(=O)CN1CCCCC1,-14%,-8%,-1%,-10%,-5%,-15%
N=C1/C(=C/c2cccn2CCOc2ccccc2)C(=O)N=C2SC=C(c3ccccc3)N12,18µM*,0%,-1%,-13%,-3%[1.84 µM],-7%
CCOC(=O)N1CCN(C(=O)CSc2ccc(-c3ccc(OC)cc3)nn2)CC1,11%,11µM*,-6%,1%,-16%,0%
COc1ccccc1-c1oc2ccccc2c1C#CC1(O)CCCCC1,23%,x,x,x,x,0%
O=C(CCSc1ccccc1)Nc1nc2c(s1)CCCC2,u,19µM*,28%,30%,8%,23µM*
CC(C)C(=O)Nc1ccc(N2CCN(c3ccc(F)cc3)CC2)cc1,1%,2%,-2%,-14%,2%,8%
O=C(Cn1[nH]c(=O)c2ccccc2c1=O)NCC1COc2ccccc2O1 (stereo unspecified),-6%,-1%,-6%,-2%,x,2%
CC1CCCN(C(=O)COC(=O)c2cc(Br)ccc2O)C1 (stereo unspecified),u,x,x,x,x,3%
Cc1onc(-c2ccccc2)c1C(=O)Nc1nncs1,1%,3%,-1%,-3%,x,-3%
Cc1cc(N2CCOCC2)n2ncc(-c3ccc(Cl)cc3)c2n1,u,0.6µM*,0.63µM*,2.2µM*,x,u
Cc1ccc(-n2ncc3c(=O)n(CC(=O)N4CCCCCC4)cnc32)cc1,u,17µM*,3%,2%,-25%,2%
O=C(CCl)N(C/C=C/c1ccccc1)c1ccc2c(c1)OCCO2,u,24µM*,-45%,-38%,-16%,11%
COc1ccc(Cl)cc1C(=O)Nc1nc2ccc(S(C)(=O)=O)cc2s1,u,-5%,0%,21%,x,u
COc1ccc(C)c2sc(=NC(=O)C(C)C)n(C)c12,-1%,-1%,2%,6%,-16%,2%
Cc1ccc(CC(=O)Nc2nc3ccccc3s2)cc1,u,19µM*,u,u,6%,3%

# From PubChem BioAssay
